Bioassay records from PubChem.
An excerpt weighted towards active compounds, which were near 21% of everything screened.
HCV inh = HCV inhibition; hit rate 3.4% among 340,000; Huh7.5.1 HCVcc-Cre infection, luciferase reporter, 44 h; AID 651820; Potency, µM (titrated, usually from 41.8 µM), inactives show at the top dose activity change, negative = inhibition, actives largely listed as inhibitors; note: potency is the fitted concentration of half-maximal effect; % is set by controls: 0 for no effect and ±100 for the full control effect
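Cells seeded at 1,000/well and cultured 4 h, then compounds added followed by HCVcc-Cre virus (~0.5 moi). After 44 h further culture, luciferase substrate was added, plates held 15 min at room temperature, and luminescence read for 15 sec.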
Shiga toxin inh = inhibitors of Shiga toxin in Vero cells; inhibition, % at 38.7 µM; hit rate 9.2% among 290,000; Vero cells, Shiga toxin protein synthesis inhibition reporter; AID 2315; in the data active = inhibition mostly above about 28%, no sharp cut-off; inactive = mostly below about 43%; note: 0% is about no effect
Pf growth 96h = P. falciparum growth inhibition at 96 hours. P. falciparum luciferase reporter growth, 96 h. Potency, µM (top dose mostly 28.7 µM), inactives show at the top dose activity change, negative = inhibition, most hits filed as inhibitors. hit rate 6.9% among 320,000. AID 504834; note: potency is the fitted concentration of half-maximal effect; % is set by controls: 0 for no effect and ±100 for the full control effect
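P. falciparum expressing integrated firefly luciferase grown in erythrocytes (2% hematocrit, 0.05% parasitemia final) with compounds for 96 hours at 37 C, 5% CO2. Growth inhibition read as loss of luminescence after adding luciferase detection reagent.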
HCMV inh = blocks human cytomegalovirus replication; HFF cells, HCMV-luciferase reporter, 72 h; stronger effect = lower value; activity change, negative = inhibition, % at 57.5 µM; hit rate 4.5% among 410,000; AID 1259415; in the data active = activity change below about -60%; inconclusive = no clear call, values can overlap the other calls; inactive = above about -39%; note: % is set by controls: 0 for no effect and ±100 for the full control effect
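Steps: HFFs plated, 16 h 37C; compounds added; HCMV-luciferase added to MOI 1 PFU/cell; 72 h 37C; OneGlo reagent, 5 min room temperature; luminescence read, normalized to controls.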
Cycloheximide cs = counter-screen for Shiga toxin inhibitors: cycloheximide protein synthesis inhibition. cell reporter, cycloheximide protein synthesis inhibition counterscreen. max response, %. hit rate 12% among 300,000. AID 2314; in the data active = max response mostly above about 13%, no sharp cut-off; inactive = mostly below about 14%; note: read at 38.3 µM for the half of the compounds with a filed dose; 0% is about no effect
Pf growth 48h = inhibits P. falciparum growth in the first generation, 48 h | P. falciparum luciferase growth in erythrocytes, 48 h | Potency, µM (titrated, usually from 28.7 µM), without a hit: at the top dose activity change, negative = inhibition, actives largely listed as inhibitors | hit rate 5.9% among 310,000 | AID 504832; note: potency is the fitted concentration of half-maximal effect; % is set by controls: 0 for no effect and ±100 for the full control effect
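Here the parasites carry a stable luciferase gene and grow inside erythrocytes in Albumax-based RPMI medium with compound for one erythrocytic cycle. Activity is scored as loss of luminescent signal.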
An asterisk follows results filed as active. Unless noted, calls come from the whole dose curve; as a rule, active = well fitted inhibition curve with a large enough effect; inconclusive = small, poorly fitted or top-dose-only effect, or another doubt; inactive = no such curve, though single readings can be large or run the other way.

For CC(C)N(Cc1c(O)ccc2c(=O)c(-c3ccc(Cl)cc3)coc12)C(C)C the results were HCV inh inconclusive, Pf growth 96h -13%, HCMV inh -30, Cycloheximide cs 18* and Pf growth 48h 0%.
Screening CCc1nc2c(OCc3ccc(OC(F)F)cc3)cccn2c1N(C)C(=O)c1cccs1 returned HCMV inh -23.
COC(=O)c1ccc2c(=O)n(CC3CCCO3)c(SCC(=O)Nc3ccccc3OC)nc2c1 (stereo not drawn) was read as HCV inh 8%, Shiga toxin inh 13, Pf growth 96h 56%, HCMV inh 19, Cycloheximide cs 1 and Pf growth 48h inconclusive.
Screening CN(C)S(=O)(=O)c1cccc(NC(=O)c2ccc(COc3ccccc3)cc2)c1 returned HCV inh 10µM*, Shiga toxin inh 17, Pf growth 96h inconclusive, Cycloheximide cs 13 and Pf growth 48h inconclusive.
`Cn1nc(C(=O)Nc2nc(-c3ccccn3)cs2)c2ccccc2c1=O` gave HCV inh inconclusive, Pf growth 96h 3.3µM*, HCMV inh -31 and Pf growth 48h 4.1µM*.
For CCCC(=O)Nc1nc2ccc3nc(C)sc3c2s1 the results were HCV inh inconclusive, Shiga toxin inh 95*, HCMV inh -40, Cycloheximide cs 40* and Pf growth 48h inconclusive.
Screening CCSc1nsc(NC(=O)Nc2cccc(OC)c2)n1 returned HCV inh -18%, Pf growth 96h inconclusive, HCMV inh inconclusive, Cycloheximide cs 29* and Pf growth 48h inconclusive.
CCN1C(=O)/C(=C/c2ccc(C)o2)N(C)C1=S was read as HCV inh 2%, Shiga toxin inh 11, Pf growth 96h -18%, HCMV inh inconclusive, Cycloheximide cs 16* and Pf growth 48h 35%.
COC(=O)c1ccc(OCC(=O)c2ccccc2OC)cc1 was read as HCV inh -3%, Shiga toxin inh 54, Pf growth 96h inconclusive, HCMV inh 24 and Cycloheximide cs 22*.
Screening CC1CCCCN1C(=O)COC(=O)C1CCN(S(=O)(=O)c2c(Cl)cccc2Cl)CC1 (stereo not drawn) returned HCV inh 26%, Shiga toxin inh -10, Pf growth 96h inconclusive, HCMV inh 35, Cycloheximide cs -3 and Pf growth 48h -29%.
For COc1ccccc1N1CCN(C(=O)c2cc(-c3cccs3)on2)CC1 the results were HCV inh -2%, Shiga toxin inh 23, Pf growth 96h 3%, HCMV inh 35, Cycloheximide cs 7 and Pf growth 48h -11%.
Screening CC(C)(C)CC(C)(C)c1ccc(O)c(-n2nc3ccccc3n2)c1 returned Pf growth 96h 1%, HCMV inh -4 and Pf growth 48h inconclusive.
COc1ccc2c(c1)c1nc3ccccc3nc1n2Cc1ccc(OC(C)C)c(OC)c1 was read as HCV inh 26%, Shiga toxin inh -7, Pf growth 96h inconclusive, HCMV inh 23, Cycloheximide cs -4 and Pf growth 48h 12µM*.
For COc1ccccc1NC(=O)/C=C1\NC(=O)CS1 the results were HCV inh 18%, Shiga toxin inh 84, Pf growth 96h 12%, HCMV inh 22, Cycloheximide cs 45 and Pf growth 48h 20%.
`Cc1cc(/C=C(\C#N)C(=O)NC2CCCCCC2)c(C)[nH]1` gave HCV inh -18%, Shiga toxin inh 46, Pf growth 96h 197%, HCMV inh -15, Cycloheximide cs 35* and Pf growth 48h 36%.
Cc1ccsc1/C=N/NC(=O)c1ccc(-n2cccc2)cc1 was read as HCV inh -18%, Shiga toxin inh 66*, Pf growth 96h -47%, HCMV inh -17, Cycloheximide cs 33* and Pf growth 48h inconclusive.
For COc1ccc2cc(CCNC(=O)c3ccc(S(=O)(=O)N4CCOCC4)cc3)c(=O)[nH]c2c1 the results were HCV inh -6%, Shiga toxin inh -4, Pf growth 96h inconclusive, HCMV inh 23, Cycloheximide cs 8 and Pf growth 48h 10µM*.
CCOc1ccccc1N(CC(=O)NCc1ccc(OC)cc1)S(C)(=O)=O was read as HCV inh 5%, Shiga toxin inh 31, Pf growth 96h inconclusive, HCMV inh 29, Cycloheximide cs -2 and Pf growth 48h -11%.
CCS(=O)(=O)N1Cc2ccccc2CC1C(=O)OCC(=O)N(C(C)C)C(C)C (stereo not drawn) was read as HCV inh 10%, Shiga toxin inh -15, Pf growth 96h 9.3µM*, HCMV inh -18, Cycloheximide cs 3 and Pf growth 48h inconclusive.
`CCCCN1C2=NC(c3ccccc3)CN2c2ccccc21` (stereo not drawn) gave HCV inh -27% and HCMV inh inconclusive.
Screening COc1ccc(C2=C(CN(C)C)C(c3ccccc3)c3ccccc3O2)cc1 (stereo not drawn) returned HCV inh -1%, Shiga toxin inh -3, Pf growth 96h 2.6µM*, HCMV inh -25, Cycloheximide cs -5 and Pf growth 48h 4.7µM*.
For CCn1cc(/C=C(\NC(=O)c2ccc(OC)cc2)C(=O)N2CCN(C)CC2)c2ccccc21 the results were HCV inh -3%, Shiga toxin inh -2, Pf growth 96h 13µM*, HCMV inh 7, Cycloheximide cs 0 and Pf growth 48h inconclusive.
Screening CCn1c2ccccc2c2cc(NC(=O)c3ccco3)ccc21 returned HCV inh 3.2µM*, Shiga toxin inh 41, HCMV inh -69*, Cycloheximide cs 18* and Pf growth 48h 13µM*.
`O=C(CCCCC(=O)OC1CCCCC1)OC1CCCCC1` gave HCV inh 14% and HCMV inh 55.
For Cc1ccn2c(Nc3ccc4c(c3)OCO4)c(-c3ccc(N(C)C)cc3)nc2c1 the results were HCMV inh 29.
Screening CCC(CC)C(=O)Nc1ccc(C(=O)c2ccccc2)cc1 returned HCV inh 34%, Shiga toxin inh 50*, Pf growth 96h 43%, HCMV inh -9, Cycloheximide cs 18* and Pf growth 48h 42%.
Cc1ccccc1OCC(O)CN1C(=O)c2ccccc2C1=O (stereo not drawn) was read as HCV inh 11%, Shiga toxin inh 39*, Pf growth 96h -19%, HCMV inh -23, Cycloheximide cs 37* and Pf growth 48h 14%.
